Assay results reported in PubChem BioAssay (EPA / NIEHS).
Activity calls are given as the source filed them. The calls were made as follows: active = hit-call score of the fitted dose curve at least 0.9, where 1 is the maximum; inactive = score below 0.9.

Key:
[1] = read-out: Collagen I, COL1A1 (gene 1277); assay: BSK_MyoF_CollagenI: BioMAP Diversity Plus: MyoF Assay for Collagen I Biomarker Activity (AID 2284238); details: primary human lung fibroblasts
Summary of the method: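 Measured by ELISA: Collagen I from human lung fibroblasts 24 h after compound addition, analysed for signal gain with DMSO as baseline; overt toxicity read from SRB staining of parallel cultures at the same time.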

[2] = read-out: Collagen III, COL3A1 (gene 1281); assay: BSK_MyoF_CollagenIII: BioMAP Diversity Plus: MyoF Assay for Collagen III Biomarker Activity (AID 2284239); details: primary human lung fibroblasts
Summary of the method: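 Multiplexed cell assay in lung fibroblasts, harvested at 24 h post-dose. Collagen III detected by ELISA, with positive-direction fitting relative to DMSO vehicle.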

[3] = read-out: Interleukin 2 (IL2), IL2 (gene 3558); assay: BSK_BT_xIL2: BioMAP Diversity Plus: BT Assay for Interleukin 2 (IL2) Biomarker Activity (AID 2284245); details: primary human B cells with PBMC
Summary of the method: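 B cell + PBMC co-culture (human primary), compound added, 24 h incubation; secreted IL-2 measured multiplexed on Luminex xMAP; gain-of-signal fit vs DMSO.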

[4] = read-out: Basic fibroblast growth factor (bFGF), FGF2 (gene 2247); assay: BSK_MyoF_bFGF: BioMAP Diversity Plus: MyoF Assay for Basic fibroblast growth factor (bFGF) Biomarker Activity (AID 2284246); details: primary human lung fibroblasts
Summary of the method: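 ELISA-measured bFGF level serves as the read-out, taken 24 h after chemical dosing of human lung fibroblasts. Values represent signal gain over the DMSO negative control.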

[5] = read-out: Collagen IV, COL4A1 (gene 1282); assay: BSK_MyoF_CollagenIV: BioMAP Diversity Plus: MyoF Assay for Collagen IV Biomarker Activity (AID 2284247); details: primary human lung fibroblasts
Summary of the method: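 Steps: dose human lung fibroblasts; culture 24 h; quantify Collagen IV by ELISA; fit increase versus DMSO control. Parallel SRB total-protein staining (0.1% SRB after 10% TCA fixation, 560 nm) tracks overt cytotoxicity.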

[6] = read-out: Plasminogen activator inhibitor-1 (PAI1), SERPINE1 (gene 5054); assay: BSK_MyoF_PAI1: BioMAP Diversity Plus: MyoF Assay for Plasminogen activator inhibitor-1 (PAI1) Biomarker Activity (AID 2284256); details: primary human lung fibroblasts
Summary of the method: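 In this multiplexed primary-cell system, fibroblasts from human lung received compound for 24 h before ELISA detection of PAI-1; overt toxicity was checked by SRB (0.1%, TCA-fixed, 560 nm) in parallel wells.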

[7] = read-out: Interleukin-8 (IL8), CXCL8 (gene 3576); assay: BSK_MyoF_IL8: BioMAP Diversity Plus: MyoF Assay for Interleukin-8 (IL8) Biomarker Activity (AID 2284261); details: primary human lung fibroblasts
Summary of the method: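 DMSO-normalised, upward-fitted IL-8 ELISA signal; human lung fibroblasts, 24 h chemical treatment.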

Decorin, DCN (gene 1634) = assay: BSK_MyoF_Decorin: BioMAP Diversity Plus: MyoF Assay for Decorin Biomarker Activity (AID 2284265); details: primary human lung fibroblasts
Summary of the method: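 In this multiplexed fibroblast system, secreted or surface decorin is detected by ELISA one day after dosing, with increases scored against the DMSO vehicle.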

[8] = BSK_MyoF_SRB: Viability Assessment in the BioMAP Diversity Plus: MyoF Assay (AID 2284267); details: primary human lung fibroblasts;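 also: total protein by SRB absorbance in parallel cultures as cytotoxicity measure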
Summary of the method: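 Read-out is SRB absorbance at 560 nm, reflecting total protein in parallel lung fibroblast cultures harvested 24 h after compound addition. Cells were TCA-fixed (10%) and stained with 0.1% SRB; activity is referenced to DMSO.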

[9] = read-out: Matrix Metallopeptidase 1 (MMP1), MMP1 (gene 4312); assay: BSK_MyoF_MMP1: BioMAP Diversity Plus: MyoF Assay for Matrix Metallopeptidase 1 (MMP1) Biomarker Activity (AID 2284268); details: primary human lung fibroblasts
Summary of the method: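 Fibroblasts from human lung receive compound for 24 h before ELISA quantitation of MMP1. DMSO serves as baseline, and the endpoint is fitted for signal gain.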

[10] = read-out: TIMP metallopeptidase inhibitor 1 (TIMP1), TIMP1 (gene 7076); assay: BSK_MyoF_TIMP1: BioMAP Diversity Plus: MyoF Assay for TIMP metallopeptidase inhibitor 1 (TIMP1) Biomarker Activity (AID 2284269); details: primary human lung fibroblasts
Summary of the method: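 ELISA quantified TIMP-1 levels after 24 h dosing of primary human lung fibroblasts, with DMSO as baseline. Parallel SRB total protein staining (0.1% SRB after TCA fixation, 560 nm) flagged overt cytotoxicity.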

Measured: AC50

CC(C)(COC(=O)c1ccccc1)COC(=O)c1ccccc1
inactive: [1] | [2] | [3] | [4] | [5] | [6] | [7] | Decorin, DCN (gene 1634) | [8] | [9] | [10]

O=[N+]([O-])c1cc(C(F)(F)F)ccc1Cl
active: [6] 0.11 µM
inactive: [1] | [2] | [3] | [4] | [5] | [7] | Decorin, DCN (gene 1634) | [8] | [9] | [10]

CCc1c(C)cc(N)c(CC)c1N
inactive: [1] | [2] | [3] | [4] | [5] | [6] | [7] | Decorin, DCN (gene 1634) | [8] | [9] | [10]

Cc1ccc2n[nH]nc2c1
inactive: [1] | [2] | [3] | [4] | [5] | [6] | [7] | Decorin, DCN (gene 1634) | [8] | [9] | [10]

O=C(O)c1cn(-c2ccc(F)cc2)c2cc(N3CCNCC3)c(F)cc2c1=O
inactive: [1] | [2] | [3] | [4] | [5] | [6] | [7] | Decorin, DCN (gene 1634) | [8] | [9] | [10]

CCCCC(CC)COCCC#N (configuration not stated)
inactive: [1] | [2] | [3] | [4] | [5] | [6] | [7] | Decorin, DCN (gene 1634) | [8] | [9] | [10]

O=C(O)C[C@H](O)C[C@H](O)/C=C/c1c(C2CC2)nc2ccccc2c1-c1ccc(F)cc1
active: [2] 2.16 µM | [3] 5 µM | [6] 5 µM | [7] 1.1 µM | [8] 3.1 µM | [9] 0.498 µM
inactive: [1] | [4] | [5] | Decorin, DCN (gene 1634) | [10]

Cc1ccc(O)c(C(C)(C)C)c1
inactive: [3] | [5] | [7] | Decorin, DCN (gene 1634) | [9]
active: [1] 35.4 µM | [2] 30.3 µM | [4] 36.1 µM | [6] 31.6 µM | [8] 34.3 µM | [10] 33.7 µM

Nc1cc([N+](=O)[O-])ccc1Cl
inactive: [1] | [2] | [3] | [4] | [5] | [6] | [7] | Decorin, DCN (gene 1634) | [8] | [9] | [10]

CCCCCCCCCCCCCCCCCC(=O)OCC(CC)CCCC (configuration not stated)
inactive: [1] | [2] | [3] | [4] | [5] | [6] | [7] | Decorin, DCN (gene 1634) | [8] | [9] | [10]

C#C[C@]1(O)CC[C@H]2[C@@H]3CCC4=Cc5oncc5C[C@]4(C)[C@H]3CC[C@@]21C
inactive: [1] | [5] | [7] | Decorin, DCN (gene 1634) | [8] | [9]
active: [2] 28.1 µM | [3] 28.6 µM | [4] 30.8 µM | [6] 3.97 µM | [10] 35.8 µM

O=C1CCCCCCCCCCCCCCO1
active: [1] 8.87 µM | [2] 20 µM | [3] 32.9 µM | [9] 20 µM
inactive: [4] | [5] | [6] | [7] | Decorin, DCN (gene 1634) | [8] | [10]
